TDP1 cell noCPT: qHTS for Inhibitors of human tyrosyl-DNA phosphodiesterase 1 (TDP1): qHTS in cells in absence of CPT | DT40 Tdp1-/- hTDP1 cells, no CPT, ATP luminescence, 48 h | Potency, µM (titrated, usually from 46.2 µM), without a hit: at the top dose activity change, negative = growth inhibition, most hits filed as inhibitors | hit rate 15% among 420,000; note: potency is the fitted concentration of half-maximal effect; nearly all actives have a fitted effect of over 55% in size
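Cells were dispensed at 400 per well, compounds added by pin tool, plates incubated ≥48 hr at 37 °C, then CellTiter-Glo added for 30 min at room temperature before luminescence reading. Line: DT40 Tdp1-/- complemented with hTDP1; camptothecin omitted.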
ELG1 repair inh: ELG1-dependent DNA repair inhibition. hit rate 2.3% among 330,000. AID 504467. Potency, µM (titrated, usually from 46.1 µM), without a hit: at the top dose activity change, negative = inhibition, hits mostly inhibitors. HEK293T ELG1-luciferase reporter, luminescence, 16 h; DNA damage induced by 5-fluorouridine; note: potency is the fitted concentration of half-maximal effect; nearly all actives have a fitted effect of over 55% in size
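Cells (2,000 per well) received 5-fluorouridine plus test compound or DMSO and were incubated 16 hr at 37 °C, 5% CO2. Luciferase activity was read by luminescence 30 min after ONE-Glo addition; signal suppression marked inhibition of damage-induced ELG1 function.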
Giardia killer: Giardia lamblia killing; Giardia lamblia trophozoite viability; activity change, % at 7.66 µM, hits read low; hit rate 0.15% among 340,000; AID 540267; in the data active = activity change below about -80%; inconclusive = between about -30% and that limit;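 note: parasites exposed to compound for two days anaerobically before the ATP read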
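Viability, read as ATP luminescence: trophozoites at 100 cells/well, compound added, 48 hrs anaerobic at 37 deg C, then 15-30 min room-temperature development before reading.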
IL-1B inflam inh: blocks inflammasome-driven IL-1 beta release; AID 743279; activity change, % at 57.5 µM; THP-1 LPS/ATP IL-1B secretion, AlphaLISA, 16 h; active compounds read low; hit rate 4.7% among 360,000; in the data active = activity change below about -50%; inconclusive = mostly about -30% to -49%
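THP-1 cells pretreated 1 hr with compounds (up to 57.5 uM final), then stimulated with LPS (250 ng/mL final) plus ATP (1.25 mM final); secreted IL-1B measured by AlphaLISA after 16 hr, decreased signal indicating inhibition.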
TDP1 inh: blocks human tyrosyl-DNA phosphodiesterase 1. hit rate 0.28% among 350,000. AID 485290. Q9NUW8. recombinant TDP1, AlphaScreen DNA substrate cleavage. Potency, µM (top dose mostly 130 µM), inactives show at the highest dose activity change, negative = inhibition, actives largely listed as inhibitors; note: potency is the fitted concentration of half-maximal effect; nearly all actives have a fitted effect of over 40% in size
Target sequence (Q9NUW8 whole entry, looked up): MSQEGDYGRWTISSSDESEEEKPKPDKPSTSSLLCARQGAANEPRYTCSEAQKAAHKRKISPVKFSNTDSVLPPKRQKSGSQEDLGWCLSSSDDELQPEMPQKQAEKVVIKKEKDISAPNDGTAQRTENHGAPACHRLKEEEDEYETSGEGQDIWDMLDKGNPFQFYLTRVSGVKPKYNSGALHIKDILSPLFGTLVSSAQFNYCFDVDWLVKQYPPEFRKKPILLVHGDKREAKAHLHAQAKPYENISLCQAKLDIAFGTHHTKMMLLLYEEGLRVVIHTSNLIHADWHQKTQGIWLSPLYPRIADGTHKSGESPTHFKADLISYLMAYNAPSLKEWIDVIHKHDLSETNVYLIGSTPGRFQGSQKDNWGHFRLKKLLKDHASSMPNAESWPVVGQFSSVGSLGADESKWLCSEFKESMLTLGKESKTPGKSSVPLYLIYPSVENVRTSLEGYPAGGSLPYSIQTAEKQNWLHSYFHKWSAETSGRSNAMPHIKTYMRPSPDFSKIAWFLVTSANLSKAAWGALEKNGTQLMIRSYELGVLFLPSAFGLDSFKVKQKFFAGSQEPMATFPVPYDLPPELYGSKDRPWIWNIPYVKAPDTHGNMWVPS
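Compounds were preincubated with Tdp1 (1 nM final) for 15 min at room temperature before substrate (15 nM final) started a 5 min reaction; beads (10 ug/ml final) were then added for 10 min before AlphaScreen detection.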
DT40 TDP1 CPT: growth inhibition of DT40 Tdp1-/-;hTDP1 cells with camptothecin (screen for TDP1 inhibitors) | chicken DT40 Tdp1-/-;hTDP1 cells + 20 nM CPT, ATP luminescence, 48 h | Potency, µM (series often up to 46.2 µM), for the others: top-dose activity change, negative = growth inhibition, hits mostly inhibitors | hit rate 12% among 420,000 | AID 686979; note: potency is the fitted concentration of half-maximal effect; nearly all actives have a fitted effect of over 55% in size
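Chicken DT40 Tdp1-/- cells stably complemented with human TDP1 were seeded at 400 cells/well in medium containing 20 nM camptothecin, exposed to pin-transferred compounds, and grown at 37 °C for at least 48 hr. Viability was read as ATP luminescence.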
Numbers without * were called inactive; [ ] = remark or other dose. In the library only some 19% were active in any assay of this set; here they are far more common. Unless noted, calls come from the whole dose curve; as a rule, active = well fitted curve in the direction sought with a large enough effect; inconclusive = small, poorly fitted or top-dose-only effect, or another doubt; inactive = no such curve, though single readings can be large; an effect the other way counts as inactive or inconclusive. % is set by controls: 0 for no effect and ±100 for the full control effect.

How did CCOC(=O)[C@]12CCC=C1N(CCC1=CCCCC1)C(=O)[C@H](CC(=O)NCc1ccc(OC)c(OC)c1)C2 do in these assays?
TDP1 cell noCPT: -29%; IL-1B inflam inh: -7; DT40 TDP1 CPT: inconclusive

Results for O=C1Nc2ccccc2/C1=C/C(=O)c1cccs1 ?
TDP1 cell noCPT: 8.2µM*; ELG1 repair inh: -3%; Giardia killer: -13; IL-1B inflam inh: -119*; TDP1 inh: 14%; DT40 TDP1 CPT: 6.5µM*

Results for CCn1cc(C(=O)NCc2ccccc2Cl)c(=O)c2cc(S(=O)(=O)N3CCOCC3)ccc21 ?
TDP1 cell noCPT: -23%; TDP1 inh: 0%; DT40 TDP1 CPT: -20%

Results for COc1ccc(-c2cn3c(n2)sc2cc(C(=O)Nc4ccc(C)c(Cl)c4)ccc23)cc1 ?
TDP1 cell noCPT: 5%; TDP1 inh: -1%; DT40 TDP1 CPT: -2%

Results for Cc1ccc(Nc2nc(N)c([N+](=O)[O-])c(N3CCCC(C)C3)n2)cc1C (centres undefined) ?
TDP1 cell noCPT: inconclusive; ELG1 repair inh: -3%; Giardia killer: -9; IL-1B inflam inh: -98*; TDP1 inh: 4%; DT40 TDP1 CPT: inconclusive

Results for CCNc1nc(Nc2ccc(C)c(Cl)c2)c2cnn(C)c2n1 ?
TDP1 cell noCPT: 1.6µM*; ELG1 repair inh: 9.2µM*; Giardia killer: 5; IL-1B inflam inh: -11; DT40 TDP1 CPT: 18µM*

Results for CC(=O)c1ccc(N2CCN(C(=O)C3CCN(S(=O)(=O)c4cccc5nonc45)CC3)CC2)cc1 ?
TDP1 cell noCPT: 23µM*; TDP1 inh: -2%; DT40 TDP1 CPT: inconclusive

What do the screens show for `Fc1cccc2sc(Nc3nc4cc5c(cc4s3)OCCO5)nc12`?
TDP1 cell noCPT: inconclusive; ELG1 repair inh: inconclusive; Giardia killer: -6; IL-1B inflam inh: 2; TDP1 inh: 8%; DT40 TDP1 CPT: inconclusive

What do the screens show for `CCc1cc(-c2n[nH]c(C)c2-c2ccc3c(c2)OCCO3)c(O)cc1O`?
TDP1 inh: 16%

What do the screens show for `Cc1nn(CC(=O)N2CCC(C(N)=O)CC2)c(=O)c2nn(-c3ccccc3)c(C)c12`?
TDP1 cell noCPT: 26%; ELG1 repair inh: inconclusive; Giardia killer: -6; IL-1B inflam inh: 36; TDP1 inh: 0%; DT40 TDP1 CPT: -5%

How did O=C1NC(=Nc2ccccc2)S/C1=C\c1cccn1-c1ccccc1 do in these assays?
TDP1 cell noCPT: 21µM*; ELG1 repair inh: inconclusive; Giardia killer: -21; IL-1B inflam inh: -5; TDP1 inh: 8%; DT40 TDP1 CPT: 9.2µM*

How did COC(=O)NC(c1ccccc1)c1c[nH]c2ccccc12 (centres undefined) do in these assays?
TDP1 inh: 5%

Results for COCc1nc2ccccc2n1CCOc1ccccc1OC ?
TDP1 cell noCPT: -18%; ELG1 repair inh: 0%; Giardia killer: -2; IL-1B inflam inh: 17; TDP1 inh: 4%; DT40 TDP1 CPT: -25%

How did COc1cccc(-c2cc(C(F)(F)F)n3nc(N)nc3n2)c1 do in these assays?
TDP1 cell noCPT: inconclusive; ELG1 repair inh: -1%; Giardia killer: 3; IL-1B inflam inh: -3; TDP1 inh: 5%; DT40 TDP1 CPT: -21%

Results for CC(C)(C)NC(=O)C(c1ccc(-c2ccccc2)cc1)N(C[C@H]1CC[C@@H]([C@@H]2CC[C@H](CO)O2)O1)C(=O)c1ccc(-c2ccccc2)cc1 (some centres undefined) ?
TDP1 cell noCPT: 15µM*; ELG1 repair inh: 23µM*; Giardia killer: 17; IL-1B inflam inh: -55*; TDP1 inh: 1%[56.1 µM]; DT40 TDP1 CPT: inconclusive

What do the screens show for `Nc1c(Cl)cc(C2=NCCn3c2c2ccc([N+](=O)[O-])cc2[n+]3[O-])cc1Cl`?
TDP1 cell noCPT: 5.8µM*; ELG1 repair inh: -13%; Giardia killer: inconclusive; IL-1B inflam inh: -1; TDP1 inh: 10%; DT40 TDP1 CPT: 1.8µM*

How did C/C(=N\NC(=O)C1(C)CC1(Br)Br)c1cccc(NC(=O)C(C)(C)C)c1 (centres undefined) do in these assays?
TDP1 cell noCPT: inconclusive; ELG1 repair inh: inconclusive; Giardia killer: 4; IL-1B inflam inh: 4; TDP1 inh: 0%; DT40 TDP1 CPT: -9%

How did CCCS(=O)(=O)NCc1c(C)ncc2c1CCN(C(=O)c1cccc(Cl)c1F)C2 do in these assays?
TDP1 cell noCPT: -21%; DT40 TDP1 CPT: 22%[9.04 µM]

What do the screens show for `CC(C)c1ccc(NNC(=O)C2CCC2)cc1`?
TDP1 cell noCPT: 16µM*; ELG1 repair inh: 4%; Giardia killer: 25; TDP1 inh: 9%; DT40 TDP1 CPT: 9.2µM*

What do the screens show for `O=c1[nH]c(COc2ccc(Cl)cc2Br)nc2ccccc12`?
TDP1 cell noCPT: inconclusive; ELG1 repair inh: inconclusive; Giardia killer: -12; IL-1B inflam inh: 15; TDP1 inh: 4%; DT40 TDP1 CPT: 23µM*

What do the screens show for `CCOc1ccccc1NC(=O)C1CCN(S(=O)(=O)Cc2ccccc2)CC1`?
TDP1 cell noCPT: -22%; TDP1 inh: 0%; DT40 TDP1 CPT: 5%

How did CCC1CCCCN1C(=O)c1cc(COc2ccc3ncccc3c2)on1 (centres undefined) do in these assays?
TDP1 cell noCPT: 1µM*; ELG1 repair inh: inconclusive; Giardia killer: 16; IL-1B inflam inh: -19; DT40 TDP1 CPT: 1.8µM*

How did Cn1c2ccccc2c2c(C(=O)N3CCN(c4ccc(F)cc4)CC3)cn(C3CCCCC3)c(=O)c21 do in these assays?
TDP1 cell noCPT: 18µM*; TDP1 inh: 5%; DT40 TDP1 CPT: 16µM*

Results for CCOC(=O)Nc1ccc2c3c(cccc13)-c1ccccc1-2 ?
TDP1 cell noCPT: 21µM*; Giardia killer: 6; IL-1B inflam inh: 25; DT40 TDP1 CPT: 18µM*

What do the screens show for `Cc1ccccc1NC(=O)C1CCN(C(=O)N2CCOc3ccccc32)CC1`?
TDP1 cell noCPT: -19%; ELG1 repair inh: -1%; Giardia killer: 0; IL-1B inflam inh: 1; DT40 TDP1 CPT: -23%
